Data on nine compounds can be found in PubChem BioAssay (EPA / NIEHS).

Inconclusive results are not listed. The source made the active and inactive calls. How the source made its calls, unless noted: active means hit-call score of the fitted dose curve at least 0.9, where 1 is the maximum; inactive means score below 0.9.

Experiment [1] can be described thus: ATG_PBREM_CIS: Attagene CIS-FACTORIAL HepG2 Assay for human Phenobarbital-responsive Enhancer Module (PBREM) (AID 2282955). Conditions: HepG2 PBREM cis-reporter, Attagene multiplexed transcription; actives raise or lower the signal. The method in brief:
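HepG2, transient MRTU transfection, 24 h dosing; RNA → oligo(dT) RT → PCR → 6-FAM extension → HpaI → CE. Bidirectional fit vs DMSO.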

The target of experiment [2] is Paired box protein Pax-6 (Homo sapiens) (UniProt P26367). The experiment can be described thus: ATG_Pax6_CIS: Attagene CIS-FACTORIAL HepG2 Assay for human Paired Box 6 (PAX6) (AID 2282956). Conditions: HepG2 CIS-FACTORIAL PAX6 reporter transcription, RNA readout; actives raise or lower the signal. The method in brief:
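After twenty-four hours of chemical exposure, transfected HepG2 cells are harvested for RNA. Cis-promoter reporter transcripts are amplified, fluorescently labelled and sized by capillary electrophoresis, with gain and loss of signal scored against DMSO.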

Experiment [3] can be described thus: ATG_PXRE_CIS: Attagene CIS-FACTORIAL HepG2 Assay for human Pregnane X Receptor Element (PXRE) (AID 2282957). Conditions: HepG2 Attagene CIS-FACTORIAL PXRE reporter, mRNA; actives raise or lower the signal. The method in brief: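 Cells: HepG2, transiently transfected reporter units under cis promoter control. Exposure: 24 h. Detection: reporter mRNA via RT-PCR/CE fluorescence; bidirectional fitting, DMSO-referenced.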

The nature of experiment [4]: ATG_RORE_CIS: Attagene CIS-FACTORIAL HepG2 Assay for human RAR-related Orphan Receptor Element (RORE) (AID 2282959). Conditions: HepG2 Attagene cis-factorial RORE reporter, mRNA; actives raise or lower the signal. The method, boiled down: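 Multiplexed reporter assay measuring mRNA induction from a cis promoter element in transiently transfected HepG2 cells after 24 h treatment. Detection via RT-PCR and capillary electrophoresis fluorescence; DMSO serves as baseline.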

Experiment [5] can be described thus: ATG_Sox_CIS: Attagene CIS-FACTORIAL HepG2 Assay for human SRY-box transcription factor (SOX) (AID 2282960). Conditions: HepG2 Attagene cis-factorial SOX reporter, mRNA; actives raise or lower the signal. The method in brief: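 Cells were transfected with reporter constructs under cis-regulatory promoters, then exposed to chemicals for 24 h. Reporter transcripts were quantified by fluorescence after RT-PCR and capillary electrophoresis; activity was fitted in both directions against DMSO.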

Experiment [6] deals with Transcription factor Sp1 (Homo sapiens) (UniProt P08047). The experiment can be described thus: ATG_Sp1_CIS: Attagene CIS-FACTORIAL HepG2 Assay for human Specificity Protein 1 (Sp1) (AID 2282961). The note with it: HepG2 Sp1 cis-reporter transcription, actives raise or lower the signal. The method in brief:
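Measures mRNA induction of an Sp1-linked reporter in HepG2 cells 24 h post-dosing. Multiplexed reporters read by RT-PCR and capillary electrophoresis; DMSO serves as negative control and baseline.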

A short description of experiment [7]: ATG_SREBP_CIS: Attagene CIS-FACTORIAL HepG2 Assay for human Sterol Regulatory Element Binding (SREBP) (AID 2282962). Conditions: HepG2 Attagene cis-factorial SREBP reporter, mRNA; actives raise or lower the signal. The method, boiled down: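 Twenty-four hours after chemical dosing of transfected HepG2 cultures, reporter RNA was converted to cDNA, amplified, end-labelled with 6-FAM and resolved by capillary electrophoresis. Responses were fitted relative to DMSO.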

Experiment [8] is described as follows: ATG_TCF_b_cat_CIS: Attagene CIS-FACTORIAL HepG2 Assay for human T-Cell-Factor with beta-catenin (TCF/b-cat) (AID 2282965). The note with it: HepG2 TCF/beta-catenin cis-reporter transcription, actives raise or lower the signal. The method, boiled down: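 Cells of the HepG2 line carry transiently transfected reporter units whose promoters respond to endogenous factors. Twenty-four hours post-dosing, reporter mRNA induction is measured by fluorescent RT-PCR and capillary electrophoresis, with DMSO as baseline.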

A short description of experiment [9]: ATG_TAL_CIS: Attagene CIS-FACTORIAL HepG2 Assay for human TAL Basal Promoter (AID 2282966).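 Further: background control endpoint measuring basal TAL promoter reporter mRNA not a specific factor.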 Conditions: HepG2 Attagene cis-factorial TAL promoter reporter; actives raise or lower the signal. The method, boiled down: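 RT-PCR plus capillary electrophoresis quantifies reporter mRNA induction in transiently transfected HepG2 cells after 24 h chemical treatment. DMSO serves as negative control and baseline for bidirectional fitting.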

Experiment [10] in a line: ATG_TGFb_CIS: Attagene CIS-FACTORIAL HepG2 Assay for human Transforming Growth Factor (TGF) (AID 2282967). The note with it: HepG2 Attagene CIS TGFb reporter, mRNA transcription; actives raise or lower the signal. The method, boiled down: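 Endogenous TGFB1-linked transcription factor activity read as reporter mRNA via RT-PCR and capillary electrophoresis, 24 h after dosing transiently transfected HepG2 cells. Gain or loss of signal fitted relative to DMSO.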

Experiment [11] is described as follows: ATG_VDRE_CIS: Attagene CIS-FACTORIAL HepG2 Assay for human Vitamin D Receptor Element (VDRE) (AID 2282968). The note with it: HepG2 VDRE cis-reporter transcription, actives raise or lower the signal. The method in brief:
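Cell-based multiplexed reporter format in human liver HepG2 cells, 24 h post-dose. Fluorescence from capillary electrophoresis of reporter cDNA gives the signal, with DMSO as negative control and baseline.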

Experiment [12] has as its target Nuclear receptor subfamily 1 group I member 3 (Homo sapiens) (UniProt Q14994). The experiment can be described thus: ATG_CAR_TRANS: Attagene TRANS-FACTORIAL HepG2 Assay for human Constitutive Androstane Receptor (CAR) (AID 2282969; active means hit-call score of the fitted dose curve at least 0.9, where 1 is the maximum;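 further: activators raise reporter mRNA above DMSO so AC50 marks induction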). The note with it: HepG2 Attagene TRANS-FACTORIAL CAR reporter. The method, boiled down:
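HepG2 cells transiently transfected with GAL4-UAS reporter units; TRANS format reads activity of exogenous chimeric NR-Gal4 protein. After 24 h dosing, reporter mRNA quantified by RT-PCR, 6-FAM labelling and capillary electrophoresis; gain of signal fitted against DMSO.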

For experiment [13], the target named is Estrogen receptor (Homo sapiens) (UniProt P03372). Kind of experiment: ATG_ERa_TRANS: Attagene TRANS-FACTORIAL HepG2 Assay for human Estrogen Receptor alpha (ERa) (AID 2282970; active means hit-call score of the fitted dose curve at least 0.9, where 1 is the maximum). The note with it: HepG2 Attagene TRANS ERa GAL4 reporter, mRNA. The method, boiled down:
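Cells: HepG2, transiently transfected. Construct: GAL4-UAS reporter units regulated by exogenous NR-Gal4 chimeras. Time: 24 h. Detection: reporter mRNA by RT-PCR, capillary electrophoresis, fluorescence. Baseline: DMSO, upward fitting.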

Experiment [14] deals with X-box-binding protein 1 (Homo sapiens) (UniProt P17861). The experiment can be described thus: ATG_Xbp1_CIS: Attagene CIS-FACTORIAL HepG2 Assay for human X-box Binding Protein 1 (XBP1) (AID 2282972). The note with it: HepG2 XBP1 cis-element reporter, Attagene multiplex; actives raise or lower the signal. The method in brief:
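After a 24-hour chemical exposure of HepG2 cells carrying cis-regulated reporters, reporter mRNA levels are assessed. Quantification uses RT-PCR, 6-FAM labelling and capillary electrophoresis. Gain- or loss-of-signal is fitted against DMSO.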

Experiment [15] is described as follows: ATG_M_19_TRANS: Attagene TRANS-FACTORIAL HepG2 Assay for M19 Transcription Factor (Internal Marker) (AID 2282974; active means hit-call score of the fitted dose curve at least 0.9, where 1 is the maximum). Conditions: HepG2 Attagene TRANS-FACTORIAL M19 internal marker reporter. The method in brief:
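After transfection of HepG2 with GAL4-UAS-driven reporter constructs, cells are dosed for 24 h. Total RNA is reverse-transcribed, reporter sequences PCR-amplified and labelled, then HpaI-digested and sized by capillary electrophoresis.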

Experiment [16] can be described thus: ATG_GAL4_TRANS: Attagene TRANS-FACTORIAL HepG2 Assay for GAL4 (Internal Marker) (AID 2282976; active means hit-call score of the fitted dose curve at least 0.9, where 1 is the maximum). The note with it: HepG2 Attagene TRANS GAL4 internal marker reporter. The method, boiled down:
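In transfected human HepG2 liver cells dosed 24 h, GAL4 reporter mRNA serves as a baseline marker. Detection by RT-PCR with fluorescent capillary electrophoresis, activity fitted upward relative to DMSO.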

The target of experiment [17] is Signal transducer and activator of transcription 3 (Homo sapiens) (UniProt P40763). The experiment can be described thus: ATG_STAT3_CIS: Attagene CIS-FACTORIAL HepG2 Assay for human Signal Transducer and Activator of Transcription 3 (STAT3) (AID 2282963). Conditions: HepG2, Attagene cis-factorial STAT3 reporter transcription; actives raise or lower the signal. The method in brief: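 Values derive from bidirectional fits relative to DMSO of reporter mRNA levels, measured by RT-PCR with capillary electrophoresis, in HepG2 cells carrying transiently transfected cis-regulated reporter units and exposed 24 h.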
Chain of Signal transducer and activator of transcription 3 (Homo sapiens) (P40763 whole entry, looked up): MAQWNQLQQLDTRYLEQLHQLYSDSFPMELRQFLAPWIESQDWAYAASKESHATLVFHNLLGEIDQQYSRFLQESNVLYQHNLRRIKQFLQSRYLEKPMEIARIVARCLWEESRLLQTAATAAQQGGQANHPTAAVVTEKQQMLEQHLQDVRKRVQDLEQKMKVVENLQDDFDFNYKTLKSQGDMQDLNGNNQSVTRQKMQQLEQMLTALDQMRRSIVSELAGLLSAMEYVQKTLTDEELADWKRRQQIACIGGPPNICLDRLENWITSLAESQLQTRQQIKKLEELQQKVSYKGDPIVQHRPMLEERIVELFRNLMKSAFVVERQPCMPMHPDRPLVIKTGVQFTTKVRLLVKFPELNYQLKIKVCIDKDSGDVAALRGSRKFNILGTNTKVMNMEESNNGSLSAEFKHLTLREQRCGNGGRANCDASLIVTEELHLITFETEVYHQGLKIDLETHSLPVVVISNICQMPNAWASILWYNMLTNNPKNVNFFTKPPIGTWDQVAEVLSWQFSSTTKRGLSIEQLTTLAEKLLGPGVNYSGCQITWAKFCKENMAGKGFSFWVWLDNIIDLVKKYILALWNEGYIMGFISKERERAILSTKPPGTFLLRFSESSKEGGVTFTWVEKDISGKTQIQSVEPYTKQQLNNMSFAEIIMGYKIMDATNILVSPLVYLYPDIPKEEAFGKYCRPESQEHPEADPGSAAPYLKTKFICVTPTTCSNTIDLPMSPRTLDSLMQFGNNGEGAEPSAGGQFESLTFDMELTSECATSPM

Experiment [18] in a line: ATG_TA_CIS: Attagene CIS-FACTORIAL HepG2 Assay for human TA Basal Promoter (AID 2282964). The note with it: HepG2 Attagene CIS-factorial TA basal promoter reporter; actives raise or lower the signal. The method, boiled down:
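Background-control readout: TA basal promoter reporter mRNA, fitted in both directions relative to DMSO. Measured by RT-PCR and capillary electrophoresis 24 hours after treating HepG2 human liver cells transiently carrying multiplexed cis-regulated reporter constructs.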

Experiment [19] is described as follows: ATG_PPRE_CIS: Attagene CIS-FACTORIAL HepG2 Assay for human Peroxisome Proliferator-activated Response Element (PPRE) (AID 2282958). Conditions: HepG2 PPRE cis-element reporter, Attagene transcription factor profiling; actives raise or lower the signal. The method, boiled down: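 Transcript-level reporter induction in transfected HepG2 cells after 24 h chemical exposure, quantified by fluorescence from RT-PCR products separated by capillary electrophoresis.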

Chain of X-box-binding protein 1 (Homo sapiens) (P17861 whole entry, looked up): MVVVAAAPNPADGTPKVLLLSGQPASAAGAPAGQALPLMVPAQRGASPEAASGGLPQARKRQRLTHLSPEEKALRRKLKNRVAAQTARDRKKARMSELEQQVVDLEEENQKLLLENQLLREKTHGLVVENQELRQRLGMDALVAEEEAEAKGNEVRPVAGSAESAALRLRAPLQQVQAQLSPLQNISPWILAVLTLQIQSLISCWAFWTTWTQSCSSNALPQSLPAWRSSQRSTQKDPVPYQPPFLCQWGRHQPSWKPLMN
Chain of Estrogen receptor (Homo sapiens) (P03372 whole entry, looked up, the tested form may be a part): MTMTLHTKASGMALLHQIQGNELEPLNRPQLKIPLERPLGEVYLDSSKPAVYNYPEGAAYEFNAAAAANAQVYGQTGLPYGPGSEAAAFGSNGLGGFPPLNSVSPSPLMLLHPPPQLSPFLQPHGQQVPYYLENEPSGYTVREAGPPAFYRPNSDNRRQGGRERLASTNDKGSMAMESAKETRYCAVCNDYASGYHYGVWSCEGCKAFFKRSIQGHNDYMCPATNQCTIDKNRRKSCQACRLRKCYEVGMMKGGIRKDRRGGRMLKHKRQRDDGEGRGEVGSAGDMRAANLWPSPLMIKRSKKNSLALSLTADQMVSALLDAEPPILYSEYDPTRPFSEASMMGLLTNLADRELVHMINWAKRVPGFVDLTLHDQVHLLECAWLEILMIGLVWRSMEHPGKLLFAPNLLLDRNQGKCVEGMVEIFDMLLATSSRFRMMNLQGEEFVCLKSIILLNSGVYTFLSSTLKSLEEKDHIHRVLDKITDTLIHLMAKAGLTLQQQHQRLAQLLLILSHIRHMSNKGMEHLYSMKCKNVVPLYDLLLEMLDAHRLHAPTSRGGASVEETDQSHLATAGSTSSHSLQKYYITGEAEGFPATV
Chain of Nuclear receptor subfamily 1 group I member 3 (Homo sapiens) (Q14994 whole entry, looked up, the tested form may be a part): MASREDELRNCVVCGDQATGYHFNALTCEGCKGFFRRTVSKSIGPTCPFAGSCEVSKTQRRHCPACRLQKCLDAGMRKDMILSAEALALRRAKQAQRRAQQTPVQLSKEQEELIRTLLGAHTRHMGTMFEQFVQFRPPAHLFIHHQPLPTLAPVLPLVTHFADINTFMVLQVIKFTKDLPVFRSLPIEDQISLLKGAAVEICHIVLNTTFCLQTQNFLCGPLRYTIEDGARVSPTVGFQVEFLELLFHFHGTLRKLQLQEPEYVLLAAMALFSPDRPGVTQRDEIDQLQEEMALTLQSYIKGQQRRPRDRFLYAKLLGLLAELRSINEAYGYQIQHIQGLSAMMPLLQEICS
Chain of Transcription factor Sp1 (Homo sapiens) (P08047 whole entry, looked up): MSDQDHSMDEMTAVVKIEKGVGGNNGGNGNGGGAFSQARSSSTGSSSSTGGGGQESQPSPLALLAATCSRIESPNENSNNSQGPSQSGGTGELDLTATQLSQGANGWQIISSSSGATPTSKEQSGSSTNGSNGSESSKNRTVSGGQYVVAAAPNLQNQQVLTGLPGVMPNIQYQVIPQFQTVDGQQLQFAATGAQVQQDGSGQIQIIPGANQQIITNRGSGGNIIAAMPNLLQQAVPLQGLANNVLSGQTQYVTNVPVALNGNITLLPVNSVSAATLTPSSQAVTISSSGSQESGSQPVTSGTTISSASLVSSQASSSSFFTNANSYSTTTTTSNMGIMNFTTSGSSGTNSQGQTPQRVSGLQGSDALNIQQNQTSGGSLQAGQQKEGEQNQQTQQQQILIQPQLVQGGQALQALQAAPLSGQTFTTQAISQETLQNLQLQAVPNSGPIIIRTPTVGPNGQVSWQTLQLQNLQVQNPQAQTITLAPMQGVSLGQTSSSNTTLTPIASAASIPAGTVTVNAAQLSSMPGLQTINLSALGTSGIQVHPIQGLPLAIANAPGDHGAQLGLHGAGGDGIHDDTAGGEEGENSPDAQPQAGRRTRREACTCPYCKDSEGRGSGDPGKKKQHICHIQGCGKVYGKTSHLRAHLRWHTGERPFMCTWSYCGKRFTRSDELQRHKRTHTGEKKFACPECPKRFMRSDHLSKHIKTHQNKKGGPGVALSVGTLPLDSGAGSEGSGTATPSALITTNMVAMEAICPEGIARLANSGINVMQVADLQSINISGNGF
Chain of Paired box protein Pax-6 (Homo sapiens) (P26367 whole entry, looked up): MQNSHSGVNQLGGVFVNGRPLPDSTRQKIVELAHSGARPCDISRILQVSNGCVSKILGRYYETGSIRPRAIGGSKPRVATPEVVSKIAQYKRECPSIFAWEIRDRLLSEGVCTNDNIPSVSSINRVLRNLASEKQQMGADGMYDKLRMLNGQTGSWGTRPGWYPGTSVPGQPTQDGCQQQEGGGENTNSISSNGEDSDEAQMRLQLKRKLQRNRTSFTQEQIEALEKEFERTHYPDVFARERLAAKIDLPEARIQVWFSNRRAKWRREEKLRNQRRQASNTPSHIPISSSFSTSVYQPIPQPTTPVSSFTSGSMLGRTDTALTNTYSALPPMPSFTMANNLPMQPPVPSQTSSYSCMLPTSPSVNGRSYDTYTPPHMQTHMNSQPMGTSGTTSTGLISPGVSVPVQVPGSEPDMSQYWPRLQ

As for `Cc1c(Cl)cccc1Cl`, the result in experiment [1], in experiment [2], in [3], in experiment [4], in [5] and in experiment [6] was inactive. Further, the compound was called inactive in [7], in [8], in experiment [9], in experiment [10], in experiment [11] and in [12]. Also, the compound was called inactive in experiment [13], in [14], in [15] and in experiment [16].

For `CCC(C)(O)CCCC(C)C` (stereo not drawn), the outcome in [1], in experiment [2], in experiment [3], in experiment [5], in [6] and in [7] was inactive. Moreover, the result in experiment [17], in [18], in [8], in experiment [9], in experiment [12] and in [13] was inactive. Besides, the outcome in experiment [14], in experiment [15] and in [16] was inactive.

One may read the AC50 as the concentration at which the activity in the assay is half-maximal. Turning to `CCOC(=O)c1ccc(C)cc1`, the outcome in experiment [1], in experiment [19], in experiment [4], in experiment [5], in [6] and in experiment [7] was inactive. Also, the compound was classed as inactive in [17], in [18], in experiment [8], in [9], in [10] and in [11]. The outcome in experiment [13] and in experiment [14] was inactive. In addition, in experiment [3], the AC50 is 56.8 µM (active).

`CC1=CC=C(C(C)C)CC1`: the outcome in experiment [1], in experiment [2], in experiment [5], in [6], in [7] and in [18] was inactive. In addition, the compound was classed as inactive in experiment [8], in experiment [9], in experiment [10], in experiment [12], in experiment [13] and in experiment [14]. Besides, the outcome in experiment [15] was inactive. In addition, the half-maximal activity concentration (AC50) in experiment [3] was 3.61 µM (active).

Consider `CCCCC1CCC(=O)O1` (stereo not drawn), for which the outcome in [1], in [2], in [5], in experiment [6], in experiment [7] and in experiment [17] was inactive. Also, the result in [8], in experiment [9], in experiment [10], in experiment [13], in [14] and in [15] was inactive. Further, in experiment [3], the AC50 was 22.4 µM (active).

In the case of `CC(CCC(=O)O)(c1ccc(O)cc1)c1ccc(O)cc1`, the result in experiment [1], in experiment [2], in experiment [4], in experiment [6], in [7] and in experiment [17] was inactive. The compound was classed as inactive in [18], in [8], in experiment [9], in experiment [10], in experiment [11] and in experiment [14]. Further, the result in experiment [15] and in experiment [16] was inactive. The AC50 in experiment [3] is 27.5 µM (active); in [13], 16.4 µM (active).

Take `Oc1ccc(/C=C/c2cc(O)cc(O)c2)cc1`: the AC50 in [1] was 100 µM (active); in experiment [7] it was 26.9 µM (active); in [18], 137 µM (active); in experiment [8], 27.3 µM (active); in experiment [13], 6 µM (active). Further, the compound was called inactive in [2], in [3], in experiment [5], in [6], in experiment [17] and in experiment [9]. Also, the call in experiment [10], in experiment [11] and in experiment [16] was inactive.

On to `Cc1ccc2c(c1)CCCN2`, for which the result in experiment [1], in [2], in [4], in experiment [5], in experiment [6] and in experiment [7] was inactive. In addition, the call in experiment [18], in experiment [8], in [9], in experiment [10], in experiment [13] and in [14] was inactive. Also, the AC50 in [3] was 65.1 µM (active).

`CCC1(C)C(=O)N(Cl)C(=O)N1Cl` (stereo not drawn): the outcome in experiment [1], in experiment [6], in experiment [7], in experiment [17], in [18] and in experiment [9] was inactive. The call in experiment [10], in experiment [12], in [13], in experiment [15] and in experiment [16] was inactive. For the same compound, the AC50 is 49.8 µM (active) in experiment [2]; 58.6 µM (active) in [3]; 37.9 µM (active) in [5]; 52.2 µM (active) in experiment [8]; 32.4 µM (active) in experiment [11]; 47.1 µM (active) in experiment [14].
